Data from the supplement of paper PMC11026393.

System: H1299
Assay: difference in mean normalized H2B-mRuby nuclear fluorescence intensity relative to DMSO control (normalized intensity difference (DMSO = 0)); higher = stronger increase in transgene reporter fluorescence
Conditions: 24 h
Procedure: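 Cancer cell lines stably expressing H2B-mRuby2 from a lentiviral PGK promoter were treated with each drug for 24 h and imaged on a Leica DMI8 (ex 541-551 / em 565-605 nm). Nuclei were segmented in CellProfiler. The value is the difference in mean per-nucleus normalized H2B-mRuby intensity versus DMSO-treated cells (about 3 repeats x 4 fields). Doxorubicin is itself fluorescent. Dasatinib is in nM.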

Row | Structure (SMILES) | difference (concentration: 0.1) | difference (concentration: 0.5) | difference (concentration: 1) | difference (concentration: 5) | difference (concentration: 10) | difference (concentration: 25) | difference (concentration: 100) | difference (concentration: 500)
1 | Cc1sc2c(c1C)C(c1ccc(Cl)cc1)=N[C@@H](CC(=O)OC(C)(C)C)c1nnc(C)n1-2 (concentration unit: uM) | 0.176 | 0.367 | 0.441 | 0.532 | 0.625 | – | – | –
2 | CN[C@@H]1C[C@H]2O[C@@](C)([C@@H]1OC)n1c3ccccc3c3c4c(c5c6ccccc6n2c5c31)C(=O)NC4 (concentration unit: nM) | – | – | – | -0.113 | -0.185 | -0.17 | 0.0873 | 0.138
